Experimental findings from ChEMBL document CHEMBL3988442, “University of Dundee, Small-Polar-MMV Screening Library” (2021) are described below.

The whole screen tested about 69,000 compounds, of which about 420 (0.61%) showed an effect of 50% or more. The sample holds strong results, similar compounds and a random draw of the others, so the mix is not that of the screen.

The target in the test is T1, Histidine--tRNA ligase (Leishmania infantum) (UniProt A4I591).
T1 sequence (whole entry): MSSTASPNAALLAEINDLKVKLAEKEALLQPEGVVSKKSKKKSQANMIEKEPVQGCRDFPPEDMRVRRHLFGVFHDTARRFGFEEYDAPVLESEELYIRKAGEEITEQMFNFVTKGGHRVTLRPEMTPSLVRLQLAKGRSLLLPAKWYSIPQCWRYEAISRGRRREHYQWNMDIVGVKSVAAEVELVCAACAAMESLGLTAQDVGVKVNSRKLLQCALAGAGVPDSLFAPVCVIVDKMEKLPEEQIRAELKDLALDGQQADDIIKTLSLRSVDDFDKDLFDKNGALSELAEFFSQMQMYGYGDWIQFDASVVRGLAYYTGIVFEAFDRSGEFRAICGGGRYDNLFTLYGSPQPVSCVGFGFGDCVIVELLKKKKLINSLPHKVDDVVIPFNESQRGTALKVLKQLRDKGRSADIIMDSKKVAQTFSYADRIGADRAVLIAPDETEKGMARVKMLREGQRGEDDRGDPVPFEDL
The test is described as follows: Leishmania infantum Histidine tRNA synthetase (LdHisRS). It is filed as functional. The arrangement: scale not given: in the data most compounds retested in dose-response had high values. Particulars: 30 µM.
`Cc1ncsc1CN1C[C@@H]2CN(S(C)(=O)=O)CCO[C@@H]2C1`: the Percent Effect was determined as 20%.
Take `CN1CCC(O)(CCNC(=O)[C@@]23CNC[C@@H]2CN(C2CCCC2)C3)CC1`: the Percent Effect is 10.3%.
For `COC(=O)CC(C1=Cc2ccccc2OC1)c1oc(C)cc(=O)c1O` (stereo unspecified), the Percent Effect was 23.1%.
As to `Cc1ccc(C(=O)N(C2CC2)C2CC(=O)NC2=O)cc1F` (stereo unspecified), the Percent Effect is 8.47%.
As to `CNC(=O)[C@@H]1CC[C@@H]2[C@@H](CCN2Cc2cn(C)c3ccccc23)O1`, the Percent Effect is 13.2%.
Regarding `COc1ccc(CN2CCn3cccc3C2C)cc1F` (stereo unspecified), the Percent Effect turned out to be 29.5%.
As for `Cc1cc(N2CCC(Cc3ccccc3)CC2)nc(-c2ccncc2)n1`, the Percent Effect was 62.5%.
With `COCCN1C(=O)[C@H]2CC[C@@H]1CN(C(=O)COc1ccc(F)c(Cl)c1)C2`, the Percent Effect is -13.3%.
As to `COCCNC(=O)Cn1c(-c2ccco2)cc2cccnc21`, the Percent Effect turned out to be 14.8%.
`Cn1cc(NC(=O)N2CCCC2c2cccnc2)ccc1=O` (stereo unspecified): the Percent Effect worked out at 100%.
As to `COC[C@]12COC[C@H]1CN(S(=O)(=O)c1cccnc1)C2`, the Percent Effect stood at 14%.
For the molecule `O=C(C1CCC1)N1CCN(Cc2ccccc2F)[C@H]2CS(=O)(=O)C[C@H]21`, the Percent Effect was determined as 23.3%.
`CCOCCN1CCN(Cc2nnc(-c3ccco3)o2)CC1`: the Percent Effect was 8.51%.
Take `O=C(C1CCOC1)N1CCC(OCc2ccccc2)CC1` (stereo unspecified): the Percent Effect was determined as 16.8%.
On to `Cn1cc(C(=O)N2CCN(c3ccccc3)CC2)ccc1=O`, for which the Percent Effect amounted to 11%.
On to `CNc1nc2c(s1)C(c1cccc(Cl)c1Cl)CC(=O)N2` (stereo unspecified), for which the Percent Effect worked out at 42.5%.
For the molecule `Cc1nc(CN2C[C@@H]3CN(C(=O)c4cnccn4)C[C@@H]3C2=O)cs1`, the Percent Effect turned out to be 2.94%.
Regarding `Cn1nc2c(cc1=O)CN(Cc1nc(-c3ccsc3)no1)CC2`, the Percent Effect worked out at 27.6%.
Turning to `Cc1nccn1CCCn1cncc1-c1ccc2c(c1)CCC(C)N2C` (stereo unspecified), the Percent Effect worked out at 83.2%.
The figure for `O=C([C@@H]1C[C@@H]2CCN(Cc3ccoc3)C[C@H]2O1)N1CCCC1` is 2.73%.
In the case of `CCn1ncc(-c2cc(C(F)(F)F)nc(N3CCC(N)CC3)n2)c1C`, the Percent Effect amounted to 15.1%.
Turning to `O=C(N[C@@H]1CN(Cc2ccoc2)C[C@@H]2CCCO[C@@H]21)C1CCC1`, the Percent Effect turned out to be 11.8%.
With `CCC1CN(CC(=O)N2CCC2)CCN1CCOC` (stereo unspecified), the Percent Effect worked out at 28.6%.
Regarding `Cc1nnc([C@@]23CCO[C@@H]2CCN(Cc2cccc4ccccc24)C3)o1`, the Percent Effect stood at 5.94%.
As for `CC(=O)N1CCN(C(=O)CNc2ccc3ncsc3c2)CC1`, the Percent Effect is 58.8%.
With `CCS(=O)(=O)N1CCC2(CC1)CC[C@@]1(C(=O)N(C)C)CN(C(C)=O)C[C@@H]21`, the Percent Effect was determined as 12.8%.
Consider `Cc1cc(N2CCN(CCO)CC2)nc(-c2ccncc2)n1`, for which the Percent Effect was 20%.
Take `CCn1nc2c(cc1=O)CN(Cc1nc(-c3ccccn3)no1)CC2`: the Percent Effect was 85.1%.
With `Cc1ncc2c(n1)CN(Cc1nnc(Cc3ccccc3)o1)CC2`, the Percent Effect was 55.4%.
The figure for `Cc1c(Cl)cccc1NC(=O)Cn1cc(C(=O)O)ccc1=O` is 55%; for `O=C(C1CCOCC1)N1CCO[C@H]2[C@H](Oc3cccnc3)CC[C@@H]21` it is 9.68%; for `CCCN1C[C@H]2CC[C@@H]1CN(Cc1cccc(-n3cccn3)c1)C2` it is 14.2%.
Take `NC(=O)c1ccc(N2CCCCC2)c(NC(=O)c2cc(F)ccc2F)c1`: the Percent Effect was determined as 18.3%.
Take `NC(=O)[C@@H]1CN2CCN(C(=O)C3CC3)C[C@@H]2[C@H]1c1ccccc1`: the Percent Effect was 2.04%.
On to `CC(C)c1nccn1-c1cccc(C2CCCN(C3CCCC3)C2)n1` (stereo unspecified), for which the Percent Effect is 22.9%.
Consider `CC(C)NC(=O)N1CCCCC1c1nnc2n1CCNC2` (stereo unspecified), for which the Percent Effect was 30.3%.
Turning to `c1ccc(Cc2noc(CN3CCc4cncnc4C3)n2)cc1`, the Percent Effect amounted to 43%.
As for `O=C(c1cocn1)N1CC[C@H]2OCC[C@@]2(COc2ncccc2F)C1`, the Percent Effect is 22.4%.
`CN(C)c1nccc(NCc2cc(-c3ccco3)n[nH]2)n1`: the Percent Effect amounted to 34.3%.
The value for `Cc1noc(C)c1CNc1ccc2nc(C3CC3)sc2c1` was 75.9%; that for `COc1ccc(NC(=O)CCC(C)C)c(N2CCN(C(C)=O)CC2)n1` was 11.6%.
As to `O=C(CO)N1CCC(F)(F)C2(CCN(c3ccccc3)C2)C1` (stereo unspecified), the Percent Effect turned out to be 23.1%.
The value for `Cn1cc(Br)cc(NC(=O)CC2CCC2)c1=O` was 103%; that for `O=C(C[C@@H]1COC[C@H]2CN(Cc3ccccc3)C[C@@H]12)N1CCCC1` was 23.1%.
The value for `CS(=O)(=O)N1C[C@H]2N(c3ncccn3)CCC[C@@]2(C(=O)NCC2CC2)C1` was 6.36%; that for `CNC(=O)CN1CC[C@H]2CN(C(=O)c3cc[nH]n3)C[C@H]2C1` was 16.7%.
`Cc1cc(=O)n(C)cc1NC(=O)NCc1cccc(F)c1`: the Percent Effect is 107%.
In the case of `Cn1nc(Cn2ccnc2)c2c1CN(c1ncccn1)C2`, the Percent Effect was 3.51%.
Turning to `O=C1O[C@@H]2CN(Cc3cc4ccccc4s3)C[C@@H]2N1Cc1ccccn1`, the Percent Effect is 2.67%.
In the case of `Cc1nc(CN2CCc3nn(C)c(=O)cc3C2)oc1C`, the Percent Effect is 14.9%.
Turning to `Cc1nccn1-c1ccc(NS(=O)(=O)c2cnn(C)c2)cn1`, the Percent Effect came to 31.3%.
As to `CCn1ncc(CN2C[C@@H]3CCCN3C[C@H]2CCSC)c1C`, the Percent Effect is -58%.
On to `CCn1nc2c(cc1=O)CN(c1nc3ccccc3s1)CC2`, for which the Percent Effect came to 72.7%.
With `CCN(Cc1cccc2c1OCO2)CC1CCCO1` (stereo unspecified), the Percent Effect is 20%.
Turning to `CNC(=O)[C@H]1C[C@@H]2CN(S(=O)(=O)c3ccccc3)C[C@@H]2N1C(C)=O`, the Percent Effect is 14.2%.
`Cc1nc(CO[C@H]2CN(C(=O)c3cnoc3C)[C@@H]3COC[C@H]23)cs1`: the Percent Effect was found to be 10%.
In the case of `COc1ccc(F)c(CN2CC(=O)N(c3ccccc3C)CC2C)c1` (stereo unspecified), the Percent Effect worked out at 31.3%.
Take `Cc1cccc(CO[C@@H]2C[C@H]3CN(C(=O)c4cnccn4)CCN3C2)n1`: the Percent Effect is 12.3%.
In the case of `CC(C)CS(=O)(=O)N1C[C@H]2C[C@H](C(=O)N3CCOCC3)[C@@H](C1)O2`, the Percent Effect worked out at 1.89%.
As to `c1cc(-c2ccc3c(c2)C2(CCNCC2)CC3)ccn1`, the Percent Effect worked out at 13.8%.
The figure for `COc1cccc(CNc2cc(C)nc(-c3ccncc3)n2)c1OC` is 52%; for `CC(=O)N1CCN(c2ccccc2CNc2ccc3[nH]ncc3c2)CC1` it is 57.5%.
On to `O=C(O)[C@@]12CN(c3cnccn3)C[C@@H]1CN(C1CCCC1)C2`, for which the Percent Effect was 21%.
For `Cc1ccc(-c2nnc(CN3CCOC(Cn4cncn4)C3)o2)cc1` (stereo unspecified), the Percent Effect was 3.39%.
On to `CC(C(=O)NCc1ccc(N2CCNC(=O)C2)cc1)n1cncn1` (stereo unspecified), for which the Percent Effect is 52%.
For the molecule `CCC1=N[C@@]2(CC[C@@H]3CN(S(C)(=O)=O)C[C@@H]32)C(=O)N1CC(C)C`, the Percent Effect worked out at 7.96%.
As to `O=C(C1CCC1)N1CCN(Cc2ccc(F)cc2)[C@H]2CS(=O)(=O)C[C@H]21`, the Percent Effect amounted to 17.8%.
In the case of `c1ccc(-c2cc(CN3CCCC(Cn4cncn4)C3)on2)cc1` (stereo unspecified), the Percent Effect worked out at 8.55%.
In the case of `COc1ncccc1C(=O)N1CC[C@H]2C[C@@H](c3noc(C)n3)O[C@@H]2C1`, the Percent Effect stood at 46.1%.
`Cc1ccc(NS(=O)(=O)c2cnn(-c3ccccc3)c2)c(C(=O)O)c1`: the Percent Effect amounted to 69.6%.
With `CC(=O)Nc1ccc2nc(CN(C)Cc3snnc3C)ccc2c1`, the Percent Effect was 61.2%.
As to `CCCn1nc2c(cc1=O)CN(c1ncnc3sccc13)CC2`, the Percent Effect turned out to be 15.3%.
For the molecule `O=S(=O)(C1CC1)N1CCO[C@H]2[C@H](OCC3CC3)CC[C@@H]21`, the Percent Effect is 5.56%.
Regarding `Cc1ccc(NC(=O)Nc2c(O)oc3ccccc3c2=O)cc1`, the Percent Effect came out at 6.17%.
With `CN(Cc1ccc2c(c1)OCO2)C(=O)c1ccc(=O)n(C)c1`, the Percent Effect came to 5.33%.
Turning to `O=C1CC[C@H]2CN(c3ncc(F)cn3)CC[C@H]2N1CCc1ccccn1`, the Percent Effect worked out at 4.84%.
As to `Cc1nc(CN2C[C@@H]3CN(C(=O)c4cccn4C)C[C@@H]3C2)cs1`, the Percent Effect amounted to -1.92%.
`Cc1ccnc(OC[C@]23COC[C@H]2CN(C(=O)C2=CCCCC2)C3)n1`: the Percent Effect stood at 5.56%.
Regarding `CC(=O)Cc1c(C)nn(-c2cncc(N)c2)c1C`, the Percent Effect turned out to be 64.6%.
Consider `O=C([C@@H]1C[C@@H]2CCN(Cc3ccco3)C[C@H]2O1)N1CCCO1`, for which the Percent Effect stood at 15%.
On to `Cn1cc(C(=O)N2CCCC2c2ccc3c(c2)OCCO3)ccc1=O` (stereo unspecified), for which the Percent Effect was 27.3%.
As for `CCCc1nc(CNC2(c3nccs3)CCCC2)cs1`, the Percent Effect worked out at 15.1%.
Consider `Cc1cnc(N2CC[C@@H]3O[C@@H](COCc4ccccn4)CC[C@@H]32)nc1`, for which the Percent Effect was 13%.
Regarding `Cc1ccc(N2C[C@H]3OCC[C@H]3[C@H](C(=O)NCC3CC3)C2)nn1`, the Percent Effect turned out to be 0%.
Take `CC(C)n1nc2c(cc1=O)CN(CC1CCCCO1)CC2` (stereo unspecified): the Percent Effect is 35.6%.
The value for `Cc1nnc(NCc2cccnc2N(C)C)c(C#N)c1C` was 15.4%.
